“And” between values parts separate entries of the source, which are not always exact repeats. Equal entries are not always repeated. The source made the active and inactive calls.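 Rule for the calls, unless noted: active = compounds whose cell count with miR-34 switched on is under 0.7 times the count with it off; inactive = the rest.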
Columns and labels:
[1] = tested on: Aerobactin synthetase IucA (Klebsiella pneumoniae); test: inhibition of K. pneumoniae IucA enzyme – biochemical, Tocris library, absorbance (AID 1345561; call rule not given here;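 note: 100% = enzyme without compound and 0% = no enzyme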); details: purified IucA enzyme assay, absorbance (OD) read-out; stronger effect = lower value;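 tested at 8 µM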
[2] = viability loss with induced miR-34 in A549 – imaging, A549 dox-inducible miR-34, nuclei and caspase counts, primary screen (AID 1347080); details: A549 miR-34 inducible, Hoechst nuclei count, 48 h
[3] = galactose survival enhancers in mitochondrial complex I cybrids – cell-based, galactose medium, ATP luminescence, primary screen (AID 1645843;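 active = z-score of at least 1.8 in each of two replicates, scored against plate mean and spread of sample wells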;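 note: positive z means more ATP and so rescue of galactose-driven cybrid death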); details: complex I mutant cybrid cells, 72 h, stronger effect = higher value
[4] = stronger effect = lower value, cell number ratio, induced over uninduced
[5] = measured here: relative caspase fold change +Dox/-Dox
[6] = measured here: total cells with miR-34 induction, stronger effect = lower value
[7] = measured here: total cells without miR-34 induction

SMILES	remaining activity [1]	fold change [2, 4]	fold change [2, 5]	cell count [2, 6]	cell count [2, 7]	z-score [3]
OC[C@H]1O[C@@H](n2cnc3c(N[C@H]4CCC[C@@H]4O)ncnc32)[C@H](O)[C@@H]1O	116% (inactive)	0.959 (inactive)	0.92	8820	9190	0.09 (inactive)
C[C@@H]1C(=O)OC2[C@H](O)C34[C@H]5C[C@@H](C(C)(C)C)[C@]36[C@@H](OC(=O)[C@@H]6O)O[C@@]4(C(=O)O5)[C@]21O (some centres undefined)	112% (inactive)	0.923 (inactive)	0.53	8430	9140	-0.225 (inactive)
Nc1nc(Nc2ccccc2)nc2c1ncn2[C@@H]1O[C@H](CO)[C@@H](O)[C@H]1O	107% (inactive)	0.978 (inactive)	0.752	9880	10100	-0.09 (inactive)
CC1(C)CC(=O)C(C2C3=C(CC(C)(C)CC3=O)Oc3ccccc32)C(=O)C1 (centres undefined)	120% (inactive)	0.884 (inactive)	0.511	9160	10400	-0.35 (inactive)
CC(C)[C@H]1c2ccc(F)cc2CC[C@@]1(CCN(C)CCCc1nc2ccccc2[nH]1)OC(=O)C1CC1	104% (inactive)	0.792 (inactive)	1.77	263	332	-0.705 (inactive)
Cc1ccccc1N=C(N)Nc1ccccc1C	93.4% (inactive)	0.944 (inactive)	0.72	8710	9220	-0.035 (inactive)
NC(C(=O)O)c1nn[nH]n1 (centres undefined)	102% (inactive)	1.01 (inactive)	0.805	9500	9360	-0.46 (inactive)
CC(=O)N[C@H](Cc1c[nH]c2ccccc12)C(=O)OCc1cc(C(F)(F)F)cc(C(F)(F)F)c1	106% (inactive)	0.923 (inactive)	0.896	8110	8790	-0.035 (inactive)
O=C(c1c(O)c2ccc(Cl)cc2[nH]c1=O)C1CC1	118% (inactive)	0.973 (inactive)	1.04	8250	8480	-0.025 (inactive)
CCC(=O)NC1Cc2ccccc2C(c2ccccc2)C1 (centres undefined)	124% (inactive)	1.02 (inactive)	1.01	8500	8340	0.46 (inactive)
CC(C)c1ccccc1S(=O)(=O)c1cc(N)c2ncccc2c1[N+](=O)[O-]	94.3% (inactive)	0.871 (inactive)	1.36	6170	7090	-0.685 (inactive)
c1ccc2oc(C3=NCCN3)cc2c1	116% (inactive)	0.904 (inactive)	1.14	8470	9370	0.405 (inactive)
O=C(O)/C=C1\CCCc2ccccc2C1O (centres undefined)	103% (inactive)	0.917 (inactive)	0.874	8860	9660	-0.145 (inactive)
CCCCC#Cc1nc(NC)c2ncn([C@@H]3O[C@H](CO)[C@@H](O)[C@H]3O)c2n1	96.8% (inactive)	0.906 (inactive)	0.777	8810	9730	-0.21 (inactive)
CCCCCCN(CCCCCC)C(=O)Cc1c(-c2ccc(Cl)cc2)[nH]c2ccc(Cl)cc12	102% (inactive)	0.89 (inactive)	0.984	5700	6410	-1.19 (inactive)
C[C@@]1(O)[C@H](O)[C@@H](CO)O[C@H]1n1cnc2c(NC3CCCC3)nc(Cl)nc21	118% (inactive)	1.01 (inactive)	1.12	7690	7600	0.755 (inactive)
CN1CCN(C2=Cc3ccccc3Oc3ccc(Cl)cc32)CC1	104% (inactive)	0.963 (inactive)	0.764	6800	7060	-0.9 (inactive)
Cc1c(C(=O)N(C)C2CCCCC2)sc2nc3ccc(N)cc3n12	121% (inactive)	0.956 (inactive)	1.28	7660	8010	-0.64 (inactive)
NC(C(=O)O)c1ccc(C(=O)O)c(C(=O)O)c1 (centres undefined)	109% (inactive)	0.922 (inactive)	0.667	8080	8760	0.13 (inactive)
O=C(NC1CCN(Cc2ccccc2)CC1)c1ccc(I)cc1	113% (inactive)	0.862 (inactive)	0.815	6720	7800	-0.755 (inactive)

SMILES	remaining activity [1]	fold change [2, 4]	fold change [2, 5]	cell count [2, 6]	cell count [2, 7]	z-score [3]
Cc1ccccc1N=Nc1ccc(NC(=O)c2ccnn2C)c(C)c1	109% (inactive)	0.919 (inactive)	0.67	5460	5950	-0.675 (inactive)
COc1cccc(C=NC=Nc2cccc(OC)c2)c1	120% (inactive)	0.917 (inactive)	0.661	8640	9420	-0.08 (inactive)
CN(C)C(=O)C(=O)c1cn(C)c2cc(Cl)c(C(=O)N3CCC(Cc4ccc(F)cc4)CC3)cc12	118% (inactive)	1.09 (inactive)	0.88	4920	4530	-0.96 (inactive)
CCCCCS(=O)(=O)CCCCCCCCCCn1c(-c2ccc(O)cc2)c(C)c2cc(O)ccc21	96.6% (inactive)	1.01 (inactive)	0.732	1420	1410	-0.685 (inactive)
Cc1ccc(CC2(O)CCN(CCOc3ccc(O)cc3)CC2)cc1	89.8% (inactive)	0.939 (inactive)	2.38	7760	8270	-0.49 (inactive)
OCCNCCCOc1cccc(Cl)c1Cl	98.9% (inactive)	0.929 (inactive) and 0.971 (inactive)	0.846 and 1.42	5820 and 3550	6260 and 3660	-0.65 (inactive)
Cc1cc(C(=O)O)sc1C(N)C(=O)O (centres undefined)	83.4% (inactive)	0.995 (inactive)	1.22	8770	8820	0.285 (inactive)
NS(=O)(=O)c1nn2cc(-c3ccccc3)nc2s1	99.1% (inactive)	1.09 (inactive)	0.795	4960	4530	-0.585 (inactive)
O=S(=O)(NCCCCCCc1ccccc1)c1cccc2c(Cl)cccc12	101% (inactive)	0.934 (inactive)	0.599	8620	9230	-1.14 (inactive)
CCCn1c(=O)[nH]c2nc(-c3ccc(S(=O)(=O)O)cc3)[nH]c2c1=O	93.6% (inactive)	0.829 (inactive)	2.26	7230	8720	1.45 (inactive)
CCS(=O)(=O)N(C)[C@H]1c2cc(C#N)ccc2OC(C)(C)[C@@H]1O	111% (inactive)	0.889 (inactive)	1.89	8640	9720	0.545 (inactive)
O=C(O)c1c(Sc2ccccc2)c2cc(Cl)ccc2n1Cc1ccc(Cl)cc1	122% (inactive)	0.94 (inactive)	1.45	6730	7160	1.25 (inactive)
Clc1cccc2c1CN(C1=NCCN1)C2	99.4% (inactive)	0.914 (inactive)	0.792	9080	9940	-0.085 (inactive)
CCCc1c(OCCCOc2ccc(OCC(=O)O)cc2)ccc(CC=O)c1O	117% (inactive)	0.911 (inactive)	0.927	9560	10500	1.5 (inactive)
O=C(O)c1ccc(/C=C2/SC(=S)N(c3cccc(C(F)(F)F)c3)C2=O)cc1	83.1% (inactive)	0.837 (inactive)	1.71	8080	9650	-0.215 (inactive)
CN(CC[C@@H](Oc1ccc(-c2ccccc2)cc1)c1ccc(F)cc1)CC(=O)O	116% (inactive)	0.898 (inactive)	1.24	7970	8870	0.455 (inactive)
COCCNC(=O)COc1ccc(OCCNC[C@@H](O)COc2ccccc2)cc1	95.4% (inactive)	0.88 (inactive)	0.916	8400	9540	0.13 (inactive)
N#Cc1ccc(NCCNCC(=O)N2CCC[C@H]2C#N)nc1	110% (inactive)	0.825 (inactive)	2.19	8330	10100	0.41 (inactive)
N#Cc1ccccc1OCC(O)CNCCNC(=O)Nc1ccccc1 (centres undefined)	118% (inactive)	0.847 (inactive)	1.36	8970	10600	-0.64 (inactive)

From PubChem BioAssay
